# Hits are enriched below; roughly 17% of the tested compounds scored in any of these assays.
# ATXN2 expr inh: reduces ATXN2 reporter expression in HEK-293 cells; Potency, µM (titrated, usually from 57 µM), inactives show at the highest dose activity change, negative = inhibition, hits mostly inhibitors; HEK-293 ATXN2-luciferase reporter, luminescence, 24 h; AID 1745845; 360,000 compounds, 0.72% hits; also: % is scaled to controls: 0 for no effect and ±100 for the full control effect; nearly all actives have a fitted effect of over 55% in size
#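 qHTS (up to 57 uM final) was run with 24 h compound exposure of reporter cells at 37 °C. Each well was multiplexed: SteadyGlo luminescence measured ATXN2-luciferase expression after a fluorogenic Gly-Phe-AFC viability readout (25 uM final).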
# HepG2 tox: counter-screen for TGF-b inhibitors: cytotoxicity in HepG2 cells; HepG2 CAGA-GFP viability, ATP luminescence, 18 h; Potency, µM (series often up to 46.1 µM), without a hit: top-dose activity change, negative = cytotoxicity, hits mostly cytotoxic; 410,000 compounds, 0.76% hits
#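 HepG2 CAGA-GFP cells (1000/well, DMEM with 1% FBS) received compound, then TGF-beta at 500 pg/mL final, and were incubated 18 hours at 37 degrees C. Viability was read by CellTiter-Glo luminescence. Media-only wells were set as complete cell-killing and DMSO as no toxicity.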
# TGFb SMAD3 inh: blocks TGF-b signaling | HepG2 CAGA-GFP TGF-b/SMAD3 reporter, GFP fluorescence, 18 h; TGF-beta stimulated, 500 pg/mL final | Potency, µM (highest dose often 46.1 µM), for inactives: at the top dose activity, negative = inhibition, actives largely listed as inhibitors | 410,000 compounds, 1.2% hits; also: % is scaled to controls: 0 for no effect and ±100 for the full control effect; nearly all actives have a fitted effect of over 65% in size
#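 First, reporter cells (HEPG2 CAGA-GFP) rested 2 h at 37 degrees C. Next, compounds were pinned in and TGF-beta added to 500 pg/mL final. After 18 h, GFP was imaged per cell and summed per well.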
# ATXN viability: reduces viability in counter-screen for ATXN expression inhibitors; S2 cells (HEK-293 line with an ATXN2-luciferase reporter) viability, CellTiter-Fluor protease fluorescence, 24 h; Potency, µM (top dose mostly 56.7 µM), actives largely listed as cytotoxic; 400,000 compounds, 0.49% hits; AID 651635; also: nearly all actives have a fitted effect of over 40% in size
# TDP1 cell noCPT: qHTS for Inhibitors of human tyrosyl-DNA phosphodiesterase 1 (TDP1): qHTS in cells in absence of CPT | DT40 Tdp1-/- hTDP1 cells, no CPT, ATP luminescence, 48 h | Potency, µM (highest dose often 46.2 µM), without a hit: at the highest dose activity change, negative = growth inhibition, most hits filed as inhibitors | 420,000 compounds, 15% hits; also: % is scaled to controls: 0 for no effect and ±100 for the full control effect; nearly all actives have a fitted effect of over 55% in size
#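 Chicken DT40 Tdp1-/- cells complemented with human TDP1, screened without camptothecin (DMSO vehicle only), 400 cells/well. Compounds pin-transferred, cells incubated at 37 °C for at least 48 hr. Growth read as ATP-dependent luminescence (CellTiter-Glo, 30 min at RT).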
# DT40 TDP1 CPT: DT40-hTDP1 cell growth loss with CPT; chicken DT40 Tdp1-/-;hTDP1 cells + 20 nM CPT, ATP luminescence, 48 h; 420,000 compounds, 12% hits; Potency, µM (doses to about 46.2 µM), for the others: top-dose activity change, negative = growth inhibition, usual class: inhibitors; also: % is scaled to controls: 0 for no effect and ±100 for the full control effect; nearly all actives have a fitted effect of over 55% in size
#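 Chicken DT40 Tdp1-/- cells stably complemented with human TDP1 were seeded at 400 cells/well in medium containing 20 nM camptothecin, exposed to pin-transferred compounds, and grown at 37 °C for at least 48 hr. Viability was read as ATP luminescence.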
# * marks the source's active call; other numbers are inactive results; i = inactive; ? = inconclusive; nt = no result given; [ ] = remark or other dose. Calls follow the shape of the dose curve; as a rule, active = well fitted curve in the direction sought with a large enough effect; inconclusive = small, poorly fitted or top-dose-only effect, or another doubt; inactive = no such curve, though single readings can be large; an effect the other way counts as inactive or inconclusive. Potency is read from the fitted curve at half-maximal effect.
SMILES,ATXN2 expr inh,HepG2 tox,TGFb SMAD3 inh,ATXN viability,TDP1 cell noCPT,DT40 TDP1 CPT
CCCCOP(=O)(OCCCC)C(Nc1ccccc1)c1ccc2c(c1)OCO2 (centres undefined),-13.0%,-27.4%,?,i,13µM*,?
COC(=O)[C@H](CC(C)C)NC(=O)CC[C@H]1O[C@@H](n2cc(C)c(=O)[nH]c2=O)C[C@@H]1O,3.7%,-3.0%,?,i,1.9%,-5.7%
COc1cccc(CNC(=O)CCS(=O)(=O)Cc2ccc(C)cc2)c1,1.6%,5.4%,-15.0%,i,?,-22.4%
FC(F)(F)c1ccc(NC(=S)NCc2ccccc2)cc1,-24.3%,-46.5%,?,i,?,14.6µM*
CNC[C@@H](C)NC[C@@H](Cc1ccccc1)NCCc1ccccc1,-22.1%,-49.7%,-11.2%,i,4.61µM*,8.2µM*
Cc1cccc(C)c1NC(=O)C1C(c2ccc3c(c2)OCO3)=Nc2ccccc2N1C(=O)c1cccc(C(F)(F)F)c1 (centres undefined),nt,nt,nt,nt,7.31µM*,7.31µM*
O=C(O)c1cccc(NC(=O)c2cn(-c3ccccc3)nc2-c2ccc(F)cc2)c1,21.8%,28.9%,-0.2%,i,-3.2%,-0.6%
Cc1cc(C)c2nc(Cl)c(Cl)nc2c1,2.1%,1.1%,2.4%,i,0.2%,-23.0%
COc1cc(/C=N/NC(=O)Cn2cnc3c2c(=O)n(C)c(=O)n3C)cc(OC)c1OC,15.5%,3.8%,-14.5%,i,-3.2%,22.6%
Cc1cc(C)c(C#N)c(SCc2ccccc2)n1,-2.6%,4.4%,14.7%,i,-21.1%,-9.7%
O=C(Nc1ccc(NC(=O)c2ccco2)cc1)c1ccco1,26.4%,-15.7%,0.0%,i,4.4%,-0.5%
COC(=O)c1cccc(N(CC(=O)NC2CCCC2)C(=O)CNC(=O)c2cccs2)c1,2.5%,-29.0%,-36.5%,?,2.6%,4.8%
O=C(CCc1c[nH]c2ccccc12)NCC(=O)Nc1ccc(F)c(F)c1F,-19.3%,20.2%,-3.0%,i,0.5%,14.7%
O=S(=O)(c1cnc(Cl)c(Cl)c1)N1CCN(c2ncccn2)CC1,1.0%,-6.4%,-10.4%,i,3.2%,-22.4%
O=C(CN(Cc1ccco1)C(=O)Cn1nnc(-c2ccc(F)cc2)n1)NC1CCCC1,-3.7%,-11.9%,-5.6%,i,?,?
O=C(CSc1nnc(-c2cccnc2)n1-c1ccccc1)Nc1ccccn1,-5.3%,-19.1%,0.0%,i,16.4µM*,?
CCOc1ccccc1NC(=O)c1ccccc1NS(C)(=O)=O,-7.1%,0.3%,0.2%,i,?,-18.0%
Cc1cc2oc3ccc(NCCCN4CCOCC4)cc3c(=O)c2cc1C,17.7%,-1.0%,3.4%,i,13µM*,10.3µM*
Cc1ccccc1N1CC(c2nc3ccccc3n2Cc2ccc(Br)cc2)CC1=O (centres undefined),?,-101.7%,?,?,16.4µM*,?
O=C(CCc1nc2ccccc2[nH]1)N1CCN(C(=O)c2ccco2)CC1,4.3%,3.8%,-24.1%,i,0.4%,-13.6%
COC(=O)c1ccc(NC(=O)c2nc(SCc3ccccc3F)ncc2Cl)cc1,nt,4.4%,-0.6%,nt,17.8µM*,?
CCOc1ccccc1NC(=O)c1nc(S(=O)(=O)Cc2ccccc2F)ncc1Cl,nt,-17.5%,?,nt,?,0.562µM*
CN1CCN(c2cc(-c3ccccc3Cl)ncn2)CC1,nt,nt,nt,nt,-5.3%,-4.1%
Cc1cc(C)c(C(=O)Nc2ccc(Br)c(C(F)(F)F)c2)c(C)c1,?,-22.3%,?,?,11.6µM*,16.4µM*
O=C(Nc1ccccc1F)C(=Cc1sc(N2CCOCC2)nc1-c1ccccc1)C(=O)Nc1ccccc1F,-11.8%,9.6%,24.7%,nt,5.17µM*,1.64µM*
SMILES,ATXN2 expr inh,HepG2 tox,TGFb SMAD3 inh,ATXN viability,TDP1 cell noCPT,DT40 TDP1 CPT
O=C(Cc1ccccc1F)Nc1cc(S(=O)(=O)N2CCCCC2)ccc1N1CCOCC1,nt,0.1%,3.7%,i,16.4µM*,20.6µM*
CCCOC(=O)c1ccc(NC(=O)Cn2nnc3sc4c(c3c2=O)CCC(C(C)(C)C)C4)cc1 (centres undefined),14.4%,2.6%,-2.3%,i,8.2µM*,18.4µM*
CCOC(=O)C1=C(C)NC(=O)CC1c1ccccc1OC (centres undefined),4.2%[11.3 µM],4.8%,0.4%,i,1.5%,-25.0%
Cc1ccc(-c2nc(CCNC(=O)c3ccco3)cs2)cc1,-0.8%,0.5%,-16.5%,i,?,2.1%
CN(Cc1nc(Cc2ccccc2F)no1)Cc1cccc2ncccc12,-13.0%[11.3 µM],-0.7%,-19.9%,i,16.4µM*,?
CSc1ccc(Cn2c(C)c(C(=O)NCc3ccc4c(c3)OCO4)sc2=O)cc1,-11.4%,-33.0%,-11.5%,i,14.6µM*,?
CC1CCC(=C(C#N)c2nc(-c3cc4ccccc4oc3=O)cs2)CC1 (centres undefined),68.7%,-26.5%,1.0%,i,20.6µM*,?
Cc1ccc(C)c(CC(=O)N2CCCCC2c2cc(C(=O)Nc3cccc(C#N)c3)no2)c1 (centres undefined),10.9%,-20.9%,6.2%,i,23.1µM*,23.1µM*
CCN(CC)CCNC(=S)Nc1ccc2nc(N3CCOCC3)cc(C)c2c1,nt,0.0%,1.1%,i,-26.5%,?
CCOC(=O)Nc1c(C)n(C)n(-c2ccccc2)c1=O,4.8%,-1.9%,-4.8%,i,-1.2%,6.2%
CCOc1ccccc1C(=O)Nc1cccc(-c2ccc(N3CCOCC3)nn2)c1,33.1%,-25.9%,2.3%,i,16.4µM*,?
COc1ccc(C(=O)Nc2ccc(C(=O)OCC(=O)c3ccccc3)cc2)cc1,-10.7%,-1.6%,-2.7%,i,-19.6%,-20.0%
